Assay results published in PubChem BioAssay (NCATS).
Inconclusive results are not listed. Calls of active or inactive are those of the source. Unless noted, calls come from the whole dose curve; as a rule, active = well fitted curve in the direction sought with a large enough effect; inconclusive = small, poorly fitted or top-dose-only effect, or another doubt; inactive = no such curve, though single readings can be large; an effect the other way counts as inactive or inconclusive.

Legend:
[1] = P-glycoprotein substrates identified in KB-3-1 adenocarcinoma cell line, qHTS therapeutic library screen (AID 1346986); note: nearly all actives have a fitted effect of over 60% in size;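 note: potency is the fitted concentration of half-maximal effect; potency is for cytotoxicity meaning loss of cell viability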
Summary of the method: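 Counter-screen: cherry-picked hits retested in the KB pair and in HEK-293 pcDNA/MDR-19 cells ± tariquidar. Primary screen used 72 h CellTiter-Glo viability in KB-3-1 and KB-8-5-11.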

[2] = P-glycoprotein substrates identified in KB-8-5-11 adenocarcinoma cell line, qHTS therapeutic library screen (AID 1346987); note: nearly all actives have a fitted effect of over 65% in size; note: potency is the fitted concentration of half-maximal effect
Summary of the method: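 KB-8-5-11: colchicine-selected sub-line of KB-3-1 over-expressing P-gp; assay medium lacked colchicine. 72 h drug exposure at 37 degree C, CellTiter-Glo.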

[3] = Primary qHTS for inhibitors of nuclear receptor binding SET domain protein 2 (NSD2) in an isogenic RCH-ACV NSD2 p.E1099K mutant (9B) (AID 1645876); note: nearly all actives have a fitted effect of over 70% in size; note: potency is the fitted concentration of half-maximal effect
[4] = Primary qHTS for inhibitors of nuclear receptor binding SET domain protein 2 (NSD2) in an RCH-ACV wild type WT cells (2C) (AID 1645877); note: nearly all actives have a fitted effect of over 70% in size; note: potency is the fitted concentration of half-maximal effect
[5] = target: Calcium and integrin-binding protein 1 (Homo sapiens) (UniProt Q99828); experiment: Primary qHTS for Identification of Calcium Integrin Binding Protein 1 (CIB1) Competitor (AID 1508620);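 note: GST tagged CIB1 binding a fluorescein labelled alphaIIb integrin peptide tracer; top concentration of the series differs between compounds; % is set by controls: 0 for no effect and ±100 for the full control effect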
Sequence of Calcium and integrin-binding protein 1 (Homo sapiens) (Q99828 whole entry, looked up): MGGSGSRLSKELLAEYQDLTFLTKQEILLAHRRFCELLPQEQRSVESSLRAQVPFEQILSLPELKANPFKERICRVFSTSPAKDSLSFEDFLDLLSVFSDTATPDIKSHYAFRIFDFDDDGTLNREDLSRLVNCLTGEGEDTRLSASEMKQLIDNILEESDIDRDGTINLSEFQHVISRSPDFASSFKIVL
Summary of the method: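 CIB1-GST (1 uM final) and compound incubated 15 min at room temperature before adding FITC-alphaIIb peptide tracer (100 nM final). Competition for binding read by fluorescence polarization (ex 480, em 540) after another 15 min at room temperature.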

[6] = target: Glutathione peroxidase 1 (Homo sapiens) (UniProt P07203); experiment: Primary qHTS Assay for Inhibitors of Recombinant Selenoprotein Glutathione Peroxidase 1 (GPX1) (AID 1845191); note: nearly all actives have a fitted effect of over 65% in size; note: potency is the fitted concentration of half-maximal effect; for activity, negative = inhibition: % is set by controls: 0 for no effect and ±100 for the full control effect
Sequence of Glutathione peroxidase 1 (Homo sapiens) (P07203 whole entry, looked up): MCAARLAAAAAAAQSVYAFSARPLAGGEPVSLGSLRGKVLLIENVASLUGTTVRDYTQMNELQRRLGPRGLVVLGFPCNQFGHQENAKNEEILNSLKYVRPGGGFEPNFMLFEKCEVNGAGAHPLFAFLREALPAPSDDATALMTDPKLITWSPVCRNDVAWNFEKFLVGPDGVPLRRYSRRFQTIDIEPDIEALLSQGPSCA
Summary of the method: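 10 nM GPX1 + cpd, 30 min RT; start w/ 1 mM GSH, 0.5 mM cumene hydroperoxide, 0.5 mM NADPH, 100 nM GR, 0.01% BSA; buffer 50 mM Tris-HCl pH 7.5, 2 mM EDTA, 150 mM NaCl; Fl 340/450, 0 & 15 min.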

[7] = qHTS to identify inhibitors of the type 1 interferon - major histocompatibility complex class I in skeletal muscle: primary screen against the NCATS Mechanism Interrogation Plate v5.0 (MIPE) Libary (AID 1347411);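 note: plate controls were vehicle for no effect and reference inhibitor for full effect; nearly all actives have a fitted effect of over 65% in size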
Summary of the method: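 Immortalized human C25cl48 myoblasts with HiBit knocked into endogenous HLA-B*08:01 were stimulated with 4.0 ng/ml IFN-beta and exposed to compounds (11-point 1:3 titration, top 46 uM final) for 24 hrs at 37 C; HiBiT lytic luminescence measured.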

[8] = target: Phospholipid hydroperoxide glutathione peroxidase GPX4 (Homo sapiens) (UniProt P36969); experiment: Primary qHTS Assay for Inhibitors of Recombinant Selenoprotein Glutathione Peroxidase 4 (GPX4) (AID 1845192); details: outcome: dose series up to 50 µM unless noted; note: % is set by controls: 0 for no effect and ±100 for the full control effect; nearly all actives have a fitted effect of over 65% in size
Sequence of Phospholipid hydroperoxide glutathione peroxidase GPX4 (Homo sapiens) (P36969 whole entry, looked up): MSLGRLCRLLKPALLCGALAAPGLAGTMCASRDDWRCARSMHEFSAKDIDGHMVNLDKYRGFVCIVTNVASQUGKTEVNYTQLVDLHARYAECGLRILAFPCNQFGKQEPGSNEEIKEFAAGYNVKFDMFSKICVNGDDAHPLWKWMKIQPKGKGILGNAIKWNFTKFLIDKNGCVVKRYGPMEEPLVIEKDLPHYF
Summary of the method: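 NADPH consumption, followed by fluorescence at 340/450 nm between 0 and 15 min, reports GPX4 activity via coupled glutathione reductase (100 nM). Enzyme 200 nM was pre-exposed to compound 30 min; 0.5 mM cumene hydroperoxide and 1 mM GSH served as substrates.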

[9] = qHTS drug screen for cell cycle checkpoint inhibitors in PARPi-resistant BRCA-mutant ovarian cancer cell lines. (AID 1963452; calls by dose curve); details: PEO1/OlaR viability, CellTiter-Glo luminescence, 96 h, stronger effect = lower value
Summary of the method: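 PEO1, PEO4 and PEO1/OlaR ovarian cancer cells, 600 per well, exposed 96 h at 37C to a dilution series. Viability read by CellTiter-Glo luminescence, normalized to DMSO and empty wells; activity summarized as Z-AUC.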

[10] = target: N-terminal Xaa-Pro-Lys N-methyltransferase 1 (Homo sapiens) (UniProt Q9BV86); experiment: Confirmatory qHTS for Inhibitors of N-terminal methyltransferase 1 (NTMT1): MTaseGlo Assay (AID 1645874)
Sequence of N-terminal Xaa-Pro-Lys N-methyltransferase 1 (Homo sapiens) (Q9BV86 whole entry, looked up): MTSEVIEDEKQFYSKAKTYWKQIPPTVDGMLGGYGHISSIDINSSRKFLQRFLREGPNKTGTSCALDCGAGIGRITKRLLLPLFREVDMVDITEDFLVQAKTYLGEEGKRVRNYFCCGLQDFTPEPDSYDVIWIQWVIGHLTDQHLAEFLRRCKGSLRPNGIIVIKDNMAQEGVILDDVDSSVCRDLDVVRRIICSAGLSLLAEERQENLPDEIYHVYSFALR
Summary of the method: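 Preincubation of NTMT1 (125 nM) plus SAM (100 uM) with test compounds lasted 15 min; methylation of 1 uM SPKRIA then proceeded 30 min in the dark at room temperature. Luciferase signal reported SAH produced.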

[11] = target: Catechol O-methyltransferase (Homo sapiens) (UniProt P21964); experiment: Confirmatory Screen for Target Class Profiling of Small Molecule Inhibitors of Methyltransferases (AID 1745852; calls by dose curve; note: potency is the fitted concentration of half-maximal effect; for activity change, negative = inhibition: % is set by controls: 0 for no effect and ±100 for the full control effect); details: MTase-Glo luminescence, SAH detection, recombinant enzyme; measured here: COMT max response; stronger effect = lower value
Sequence of Catechol O-methyltransferase (Homo sapiens) (P21964 whole entry, looked up): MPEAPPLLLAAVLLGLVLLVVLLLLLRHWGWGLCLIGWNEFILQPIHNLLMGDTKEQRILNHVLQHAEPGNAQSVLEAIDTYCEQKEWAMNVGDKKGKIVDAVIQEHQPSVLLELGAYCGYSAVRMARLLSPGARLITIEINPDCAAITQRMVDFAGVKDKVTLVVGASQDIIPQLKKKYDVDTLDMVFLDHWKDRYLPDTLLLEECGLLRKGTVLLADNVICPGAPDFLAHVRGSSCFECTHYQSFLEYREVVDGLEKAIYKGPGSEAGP

[12] = target: Guanidinoacetate N-methyltransferase (Homo sapiens) (UniProt Q14353); experiment: as above; details: activity change, negative = inhibition: at 57.3 µM (top of the series) unless noted
[13] = target: Nicotinamide N-methyltransferase (Homo sapiens) (UniProt P40261); experiment: as above; details: MTase-Glo luminescence, SAH detection, recombinant enzyme; measured here: NNMT max response; stronger effect = lower value
Sequence of Nicotinamide N-methyltransferase (Homo sapiens) (P40261 whole entry, looked up): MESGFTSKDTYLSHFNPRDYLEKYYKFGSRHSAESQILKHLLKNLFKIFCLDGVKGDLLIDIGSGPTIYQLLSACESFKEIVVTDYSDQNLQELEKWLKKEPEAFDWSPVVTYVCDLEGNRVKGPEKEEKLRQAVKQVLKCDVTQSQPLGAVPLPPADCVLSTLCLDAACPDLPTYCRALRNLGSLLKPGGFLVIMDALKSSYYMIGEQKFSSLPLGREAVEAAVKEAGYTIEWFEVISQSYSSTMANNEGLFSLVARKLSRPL

[14] = target: Phenylethanolamine N-methyltransferase (Homo sapiens) (UniProt P11086); experiment: as above; details: MTase-Glo luminescence, SAH detection, recombinant enzyme; measured here: PNMT max response; stronger effect = lower value
Sequence of Phenylethanolamine N-methyltransferase (Homo sapiens) (P11086 whole entry, looked up): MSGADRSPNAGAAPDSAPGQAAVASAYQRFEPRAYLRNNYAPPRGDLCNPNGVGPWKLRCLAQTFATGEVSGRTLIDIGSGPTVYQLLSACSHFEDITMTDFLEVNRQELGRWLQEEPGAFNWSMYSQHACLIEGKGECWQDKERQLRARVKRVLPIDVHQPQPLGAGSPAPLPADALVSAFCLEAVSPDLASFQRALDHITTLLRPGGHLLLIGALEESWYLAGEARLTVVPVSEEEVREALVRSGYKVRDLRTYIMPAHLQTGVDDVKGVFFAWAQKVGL

[15] = NCATS anti-infectives library activity on HEK293 viability as a counter-qHTS vs the C. elegans viability qHTS (AID 1745854); note: % is set by controls: 0 for no effect and ±100 for the full control effect
Summary of the method: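 HEK293 cells, 1500 per well, exposed 24 hr at 37C in 5% CO2 to compounds in a 1:5 titration, up to 41.7 uM final. Viability read as CellTiter-Glo luminescence after 10 min at room temperature.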

[16] = measured here: PEO1 parental Z-AUC

CCn1c(=O)c2cc(C(N)=O)c(N)nc2n(C2CC2)c1=O
Potency [1]: inactive | Potency [2]: inactive | Potency [3]: inactive

NC(=O)c1ncn(C2O[C@H](CO)[C@@H](O)[C@H]2O)c1N (stereo partly drawn)
Potency [1]: inactive | Potency [2]: inactive | Potency [3]: inactive | Potency [4]: inactive

O=C1CCCC2=C1C(c1ccccc1Br)N=C(Nc1nc3ccccc3o1)N2 (stereo not drawn)
Potency [1]: inactive | Potency [2]: inactive | outcome [5]: inactive | Potency [3]: inactive | Potency [4]: inactive | Potency [6]: inactive

O=C1CCCC2=C1C(c1ncccc1Br)N=C(Nc1nc3ccccc3o1)N2 (stereo not drawn)
Potency [1]: inactive | Potency [2]: inactive | outcome [5]: inactive | Potency [6]: inactive

OCCn1cc(-c2ccc3c(c2)CC/C3=N\O)c(-c2ccncc2)n1
Potency [1]: inactive | Potency [2]: inactive | Potency [7]: inactive | Potency [6]: inactive | Potency [8]: inactive | Z-AUC [9]: 2.52 (inactive) | Z-AUC [9, 16]: 1.44 | Z-AUC ([9]; measured here: PEO4 Z-AUC): 1.33

Cc1nc(CN(C)c2ncnc3ccc(-c4ccc5c(c4)OCO5)cc23)cs1
Potency [1]: 16.4 µM (active) | Potency [2]: 20.6 µM (active) | outcome [5]: inactive | Potency [10]: 4.26 µM (active) | Potency [3]: 8.2 µM (active) | Potency [4]: 9.2 µM (active) | activity [11]: -89.6% | Potency [12]: 19.2 µM (active) | activity [13]: -80.4% | activity [14]: -90.3% | Potency [6]: inactive

C#Cc1cccc(Nc2ncnc3cc4c(cc23)OCCOCCOCCO4)c1
Potency [1]: inactive | Potency [2]: inactive | Potency [7]: inactive | Potency [6]: inactive | Potency [8]: inactive | Z-AUC [9]: 0.644 (inactive) | Z-AUC [9, 16]: 0.664 | Z-AUC ([9]; measured here: PEO4 Z-AUC): 0.297

CC1=CC(=O)C(C(C)C)=C/C1=N/OC(=O)c1ccccc1C
Potency [1]: inactive | Potency [2]: inactive | Potency [3]: 8.2 µM (active) | Potency [4]: 11.6 µM (active) | Potency [6]: inactive

COc1cc(OC)c(/C=C2\C(=O)Nc3ccccc32)c(OC)c1
Potency [1]: 0.92 µM (active) | Potency [2]: 0.92 µM (active) | Potency [3]: 1.03 µM (active) | Potency [4]: 0.92 µM (active) | Potency [6]: inactive

Cc1cncc2cccc(S(=O)(=O)N3CCCNC[C@@H]3C)c12
Potency [1]: 6.51 µM (active) | Potency [2]: 1.64 µM (active) | Potency [3]: 13 µM (active) | Potency [4]: 3.66 µM (active) | Potency [6]: inactive

Oc1cccc(-c2nc(N3CCOCC3)c3sccc3n2)c1
Potency [1]: 5.17 µM (active) | Potency [2]: 4.61 µM (active) | Potency [3]: 1.3 µM (active) | Potency [4]: 1.16 µM (active) | Potency [6]: inactive

Oc1cc(CNC(=S)/C=C/c2cc(O)c(O)c(Br)c2)cc(O)c1O
Potency [1]: 7.31 µM (active) | Potency [2]: 7.31 µM (active) | Potency [3]: 1.16 µM (active) | Potency [4]: 1.03 µM (active) | activity [11]: -46.2% | activity change, negative = inhibition [12]: -4.79% | activity [13]: -0.986% | activity [14]: -0.984% | Potency [6]: 8.06 µM (active)

CSc1nc(N)cc(Oc2ccc(-c3nc(Nc4cccc(C(F)(F)F)c4)n[nH]3)cc2)n1
Potency [1]: 4.61 µM (active) | Potency [2]: 5.8 µM (active) | Potency [3]: 1.64 µM (active) | Potency [4]: 1.3 µM (active) | Potency [6]: inactive

CCN(CC)CCNC(=O)c1c(C)[nH]c(/C=C2\C(=O)Nc3ccc(Cl)cc32)c1C
Potency [1]: 16.4 µM (active) | Potency [2]: 18.4 µM (active) | Potency [3]: 2.59 µM (active) | Potency [4]: 2.91 µM (active) | Potency [6]: inactive

O=C1O[C@H](C(O)CO)C(=O)C1=O (stereo partly drawn)
Potency [1]: inactive | Potency [2]: inactive | Potency [3]: inactive | Potency [4]: inactive | Potency [6]: inactive

O=C1OC(/C=C/c2ccccc2)=NC/1=C\c1cccnc1
Potency [1]: inactive | Potency [2]: inactive | Potency [3]: inactive | Potency [4]: inactive | Potency [6]: inactive

O=C1NC(=O)C(c2c[nH]c3ccccc23)=C1c1c[nH]c2ccccc12
Potency [1]: inactive | Potency [2]: inactive | Potency [3]: 18.6 µM (active) | Potency [4]: 20.9 µM (active) | activity [11]: -38.2% | Potency [12]: 30.6 µM (active) | activity [13]: -39.6% | activity [14]: -46.7% | Potency [6]: inactive | Z-AUC [9]: 1.34 (inactive) | Z-AUC [9, 16]: 0.607 | Z-AUC ([9]; measured here: PEO4 Z-AUC): 0.134

N#Cc1c2nc3ccccc3nc2n2ccc(NC(=O)c3cccs3)cc12
Potency [1]: 23.1 µM (active) | Potency [2]: 20.6 µM (active) | Potency [3]: 1.16 µM (active) | Potency [4]: 1.16 µM (active) | Potency [6]: inactive

CC(C)C(=O)OC[C@@]1(N=[N+]=[N-])O[C@@H](n2ccc(N)nc2=O)[C@H](OC(=O)C(C)C)[C@@H]1OC(=O)C(C)C
Potency [1]: inactive | Potency [2]: inactive | Potency [3]: inactive | Potency [4]: inactive | outcome [15]: inactive

Cc1cc(Nc2cc(C)c(C#N)c(NC(C)CCCC(C)(C)O)n2)n[nH]1 (stereo not drawn)
Potency [1]: 1.46 µM (active) | Potency [2]: 1.3 µM (active) | Potency [3]: 1.03 µM (active) | Potency [4]: 1.16 µM (active) | Potency [6]: inactive

CN(C)CC(=O)N1CCC[C@@H](n2nc(-c3ccc(Oc4ccccc4)cc3)c3c(N)ncnc32)C1
Potency [1]: 20.6 µM (active) | Potency [2]: 20.6 µM (active) | Potency [3]: 1.64 µM (active) | Potency [4]: 1.64 µM (active) | Potency [6]: inactive

O=S(=O)(/N=C/c1c(O)ccc2ccccc12)c1cccs1
Potency [1]: inactive | Potency [2]: inactive | Potency [3]: inactive | Potency [4]: inactive | Potency [6]: inactive

Cc1c(-c2ccnc(Nc3cc(Br)cc(C(F)(F)F)c3)n2)sc(=O)n1C
Potency [1]: inactive | Potency [2]: inactive | Potency [3]: 5.8 µM (active) | Potency [4]: 4.11 µM (active) | Potency [6]: inactive

CC(C)n1nc(-c2ccc(NC(=O)Nc3cccc(C(F)(F)F)c3)cc2)c2c(N)ncnc21
Potency [1]: 1.03 µM (active) | Potency [2]: 4.11 µM (active) | Potency [3]: 0.366 µM (active) | Potency [4]: 0.259 µM (active) | activity [11]: -1.63% | activity change, negative = inhibition [12]: 0% | activity [13]: -74.3% | activity [14]: -1.08% | Potency [6]: inactive

CN(C)CCNC(=O)c1cccn2c(=O)c3cc4ccccc4cc3nc12
Potency [1]: 1.19 µM (active) | Potency [2]: 1.19 µM (active) | Potency [3]: 0.668 µM (active) | Potency [4]: 0.668 µM (active) | activity [11]: 3% | activity change, negative = inhibition [12]: 0.968% [at 12.7 µM] | activity [13]: 3.48% | activity [14]: 3.82% | activity, negative = inhibition [6]: 2.53% [at 9.52 µM] (inactive)
